For 37 compounds, growth inhibition results are on record in PubChem BioAssay (NCI).

Compounds without any hit were thinned out: in the full panel of roughly 79,000, 15% have a hit. Values without a mark were called inactive. Activity calls are given as the source filed them. No stated cut-off is given here; in the data, active means growth inhibition above about 70%; inactive means the rest.

A short description of experiment [1]: NCI Yeast Anticancer Drug Screen. Data for the rad50 strain (AID 155).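 Further: 0% = growth of vehicle-only cultures of the same strain.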 Conditions: S. cerevisiae rad50 strain growth inhibition; at 50.0 µM; stronger effect = higher value. The method, boiled down: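 Readout: growth inhibition relative to vehicle-treated cultures. Compound exposure was carried out in a genetically defined yeast strain deficient in DNA damage repair.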

Experiment [2] in a line: NCI Yeast Anticancer Drug Screen. Data for the mec2-1 strain (AID 157). Conditions: S. cerevisiae mec2-1 strain, at 50.0 µM, stronger effect = higher value. Summed up:
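Compounds were applied to mec2-1 yeast cells. Their growth was then compared with that of vehicle-treated cultures to give growth inhibition.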

The nature of experiment [3]: NCI Yeast Anticancer Drug Screen. Data for the sgs1 mgt1 strain (AID 161).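 Further: 0% = growth of cultures given vehicle only.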 The conditions noted are these: S. cerevisiae sgs1 mgt1 strain, at 50.0 µM, stronger effect = higher value. Summed up: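 Yeast cells carrying a defined DNA-repair defect were exposed to test compounds. Growth inhibition was measured relative to vehicle-treated controls.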
Experiment [4] is described as follows: NCI Yeast Anticancer Drug Screen. Data for the cln2 rad14 strain (AID 165).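 Further: 0% = growth equal to vehicle treated cultures.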 Conditions: S. cerevisiae cln2 rad14 strain, at 50.0 µM, stronger effect = higher value. The method, boiled down: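 Strain: cln2 rad14 yeast, altered in cell cycle control and DNA damage repair. Read-out: growth inhibition vs vehicle.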
Experiment [5] in a line: NCI Yeast Anticancer Drug Screen. Data for the bub3 strain (AID 167). Conditions: S. cerevisiae bub3 mutant strain, at 50.0 µM, stronger effect = higher value. The method, boiled down: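 Readout: yeast growth inhibition, expressed relative to vehicle-only wells. The test organism is a mutant strain from a panel with lesions in DNA repair or checkpoint genes.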
The nature of experiment [6]: NCI Yeast Anticancer Drug Screen. Data for the mlh1 rad18 strain (AID 175). Conditions: S. cerevisiae mlh1 rad18 strain growth inhibition; at 50.0 µM; stronger effect = higher value. The method, boiled down: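 A repair-deficient yeast strain is exposed to test compound, and growth is scored relative to vehicle-treated controls.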

In the case of `N#Cc1c(O)cc(=O)n2c1[nH]c1ccccc12`, the growth inhibition was -15.2% in experiment [1]; -24.3% in experiment [2]; -22% in experiment [3]; -10.3% in experiment [4]; 10.5% in experiment [5]; -4.15% in experiment [6].

With `OC1OC(CCl)C(Cl)C(O)C1O` (configuration not stated), the growth inhibition in experiment [1] was 0.55%; in experiment [2], -2.95%; in experiment [3], 9.9%; in experiment [4] it was -11%; in experiment [5] it was -18.9%; in experiment [6] it was -16.6%.

For the compound `Cc1ccc(S(=O)(=O)N(N)CCC#N)cc1`, the growth inhibition in experiment [1] is 7.3%; in experiment [2], 4.55%; in experiment [3], 14.8%; in experiment [4] it was -24.1%; in experiment [5], -10.1%; in experiment [6], 14.6%.

`CC1C(c2ccccc2)OC(c2ccccc2)N1C` (configuration not stated): the growth inhibition in experiment [1] was 3.25%; in experiment [2], -6.55%; in experiment [3], 21.4%; in experiment [4], 55.4%; in experiment [5], 9.7%; in experiment [6], -15.2%.

As for `CC(NC(=O)C(C)(C)C)c1ccc(-c2ccccc2)cc1` (configuration not stated), the growth inhibition in experiment [1] was 11.8%; in experiment [2], 29.6%; in experiment [3] it was 9.2%; in experiment [4], 12.6%; in experiment [5], 2%; in experiment [6], 10.8%.

As for `COc1ccc(C2(C#N)CCCC2)cc1`, the growth inhibition was 5.8% in experiment [1]; 12.4% in experiment [2]; 0.95% in experiment [3]; -30.6% in experiment [4]; 0.7% in experiment [5]; 8.7% in experiment [6].

For the compound `CC(C)CC/C(=N\NC(N)=O)C1CCOCC1`, the growth inhibition is -3.1% in experiment [1]; 14.2% in experiment [2]; 9.25% in experiment [3]; -7.2% in experiment [4]; -0.05% in experiment [5]; -3.85% in experiment [6].

Turning to `CCC(=O)OC(OC(=O)CC)c1ccc2c(c1)OCO2`, the growth inhibition is -4.6% in experiment [1]; 0.7% in experiment [2]; 4.45% in experiment [3]; -18.9% in experiment [4]; 7.75% in experiment [5]; -1% in experiment [6].

Take `CCOC(=O)C1=C(O)c2c(OC)ccc(OC)c2C(=O)C1=O`: the growth inhibition is -23.6% in experiment [1]; -43.5% in experiment [2]; -22.2% in experiment [3]; 3.65% in experiment [4]; -16% in experiment [5]; -30% in experiment [6].

With `C/C(=N\NC(=S)Nc1cccc2cccc(S(=O)(=O)O)c12)c1ccccn1`, the growth inhibition in experiment [1] is 3.4%; in experiment [2] it was -0.35%; in experiment [3] it was -18.2%; in experiment [4] it was -5.55%; in experiment [5], -7.4%; in experiment [6] it was 2.85%.

`CCN(CC)CCCC(C)NC(=O)c1ccc2c(c1O)C(=O)c1ccccc1C2=O` (configuration not stated): the growth inhibition in experiment [1] was 64%; in experiment [2] it was -7.75%; in experiment [3], 65.6%; in experiment [4], 58.5%; in experiment [5], 30.1%; in experiment [6], 84.6% (active).

Turning to `N#Cc1nc(COCc2ccccc2)oc1N`, the growth inhibition in experiment [1] was -19.9%; in experiment [2] it was -12.5%; in experiment [3], -5.45%; in experiment [4] it was 1.75%; in experiment [5], -19.5%; in experiment [6] it was -10.9%.

Take `COC(=O)C1=C(O)/C(=C\c2ccccc2)NC1=O`: the growth inhibition in experiment [1] is 9.35%; in experiment [2] it was -11.3%; in experiment [3], -12.9%; in experiment [4] it was -40.4%; in experiment [5] it was -17.8%; in experiment [6], -5.7%.

As to `CCOC(=O)C1=C(C)N(NC(N)=O)C(C)(O)C12CCOC2=O` (configuration not stated), the growth inhibition in experiment [1] is 32%; in experiment [2], 0%; in experiment [3], -10.8%; in experiment [4], 13.1%; in experiment [5], 3.2%; in experiment [6], 39%.

In the case of `CC1Cc2c([nH]c(=O)n(C)c2=O)O1` (configuration not stated), the growth inhibition in experiment [1] is 1.15%; in experiment [2] it was 8.2%; in experiment [3] it was 8.4%; in experiment [4] it was -1.5%; in experiment [5], -21.1%; in experiment [6] it was 2.1%.

Consider `CCOC(CN=C=S)OCC`, for which the growth inhibition in experiment [1] was 4.25%; in experiment [2] it was -3.95%; in experiment [3] it was 16.6%; in experiment [4], 9.05%; in experiment [5], -3.35%; in experiment [6] it was 4.65%.

As to `c1ccc(-c2nc3ccccc3nc2-c2ccc(-c3ccc(-c4nc5ccccc5nc4-c4ccccc4)cc3)cc2)cc1`, the growth inhibition is 16.1% in experiment [1]; 5.8% in experiment [2]; -13.8% in experiment [3]; 21.3% in experiment [4]; -0.4% in experiment [5]; 4.1% in experiment [6].

In the case of `COc1ccc(-c2cc(-c3ccccc3)c(C#N)c(=O)[nH]2)cc1`, the growth inhibition was 22.9% in experiment [1]; 5.85% in experiment [2]; 17.4% in experiment [3]; 17% in experiment [4]; 6.3% in experiment [5]; 21% in experiment [6].

For `CN(C)c1ccc(-c2ccncc2)cc1`, the growth inhibition in experiment [1] is 21.6%; in experiment [2] it was 15.2%; in experiment [3], 18.9%; in experiment [4], -11.8%; in experiment [5], 17.4%; in experiment [6] it was 17.2%.

`CCC(=O)OC1(C(=O)OC)CCN(C)CC1`: the growth inhibition is 9.5% in experiment [1]; 2.95% in experiment [2]; -0.9% in experiment [3]; 15.2% in experiment [4]; 17.8% in experiment [5]; 10.4% in experiment [6].

For the compound `COc1cc(Nc2nc3cc(C(F)(F)F)ccc3nc2-c2ccccc2)cc(OC)c1OC`, the growth inhibition in experiment [1] was 15.4%; in experiment [2], -4.8%; in experiment [3] it was -26.4%; in experiment [4], -11.8%; in experiment [5] it was -10.4%; in experiment [6] it was -23.9%.

Turning to `COn1nnc2ccccc21`, the growth inhibition was -21% in experiment [1]; -13.8% in experiment [2]; -19.9% in experiment [3]; 5.15% in experiment [4]; 7.9% in experiment [5]; -18.1% in experiment [6].

Turning to `COc1cc2oc(-c3ccc(O)cc3)cc(=O)c2c(OC)c1OC`, the growth inhibition in experiment [1] was -4.35%; in experiment [2] it was -5.95%; in experiment [3], -2.35%; in experiment [4], -26.7%; in experiment [5] it was 17.9%; in experiment [6], 12.3%.

For `Oc1ccccc1C=Nc1ccc(Cl)cn1`, the growth inhibition in experiment [1] is 17.2%; in experiment [2], 15.2%; in experiment [3], 16.2%; in experiment [4], 21.6%; in experiment [5], 18.9%; in experiment [6], 20.8%.

As to `COc1ccc2oc(=O)[nH]c2c1`, the growth inhibition in experiment [1] was 5.3%; in experiment [2], -3.95%; in experiment [3], 9.9%; in experiment [4] it was 13.1%; in experiment [5], -6.9%; in experiment [6] it was -4.5%.

As to `c1ccc2c(c1)cc1n2CC2CN=NC12` (configuration not stated), the growth inhibition in experiment [1] is -5.85%; in experiment [2], 14.4%; in experiment [3], -27.4%; in experiment [4], 12.3%; in experiment [5] it was -5.55%; in experiment [6] it was 10.1%.

Take `Nc1[nH]c(=S)[nH]c(=O)c1N=O`: the growth inhibition in experiment [1] was -2.75%; in experiment [2], -2.55%; in experiment [3], -5.75%; in experiment [4], -14.7%; in experiment [5], -4.1%; in experiment [6], 3.95%.

As to `CC(/C=N\NC(=S)SCc1ccccc1)=N/N=C(N)N`, the growth inhibition in experiment [1] is 52.4%; in experiment [2], 50.2%; in experiment [3] it was 57.2%; in experiment [4] it was -3.7%; in experiment [5], 52.9%; in experiment [6], 64.6%.

Take `Fc1ccc(-c2nnc(-c3ccccc3)o2)cc1`: the growth inhibition in experiment [1] is 21.4%; in experiment [2] it was 19.1%; in experiment [3], 25.2%; in experiment [4], 7.2%; in experiment [5], 31.4%; in experiment [6], 8.15%.

On to `C=C(C)COc1ccc(-c2ccccc2)cc1`, for which the growth inhibition in experiment [1] was 24.5%; in experiment [2], 7.35%; in experiment [3] it was 8%; in experiment [4], -4.95%; in experiment [5] it was -3.85%; in experiment [6], -3.2%.

Take `CN(C=O)C(C(=O)Nc1cccc2c(OC(=O)C(N(C)C=O)(N(C)C=O)N(C)C=O)c(N=Nc3ccc(S(=O)(=O)Nc4nccs4)cc3)cc(N=Nc3ccc(S(=O)(=O)Nc4nccs4)cc3)c12)(N(C)C=O)N(C)C=O` (tested in a mixture with another compound): the growth inhibition in experiment [1] was 60.1%; in experiment [2] it was 6.25%; in experiment [3] it was -6.25%; in experiment [4], -6.5%; in experiment [5] it was 16.9%; in experiment [6], 35.6%.

As for `Cc1c(-c2ccccc2)[nH]c2cc(Cl)ccc2c1=O`, the growth inhibition was -28.9% in experiment [1]; 2.55% in experiment [2]; -16.4% in experiment [3]; 13% in experiment [4]; 16.9% in experiment [5]; -10.3% in experiment [6].

On to `C[n+]1cccc(/C=C/C(=O)Nc2ccccc2)c1`, for which the growth inhibition is 5.8% in experiment [1]; 7% in experiment [2]; -24.1% in experiment [3]; 5.95% in experiment [4]; 12.1% in experiment [5]; 19.4% in experiment [6].

Consider `CSc1ccc(C2=CCCCC2)cc1`, for which the growth inhibition in experiment [1] is -4.35%; in experiment [2], -1.7%; in experiment [3], 0.05%; in experiment [4] it was -15%; in experiment [5], 0.95%; in experiment [6] it was 17.9%.

For `CCCOC(=O)/C(C)=C\c1ccccc1`, the growth inhibition was 21% in experiment [1]; 15.9% in experiment [2]; 17.6% in experiment [3]; 15.3% in experiment [4]; -0.6% in experiment [5]; 16.9% in experiment [6].

As for `CC(=O)O[C@@H]1[C@H]2[C@@H](OC(=O)c3ccccc3)[C@@H](C)C[C@]2(O)[C@H](OC(C)=O)[C@@]2(C)[C@@H]3C[C@@](C)(OC(C)=O)C[C@@H](OC(C)=O)[C@@]3(OC(C)=O)C[C@@]12C`, the growth inhibition is -7.55% in experiment [1]; -7.05% in experiment [2]; -3.8% in experiment [3]; -32.8% in experiment [4]; -6.35% in experiment [5]; -50.5% in experiment [6].

For the compound `N/N=C1/C=Cc2cccc3cccc1c23`, the growth inhibition in experiment [1] was 19.3%; in experiment [2], -37.2%; in experiment [3] it was 15.3%; in experiment [4], 30.2%; in experiment [5] it was 16.2%; in experiment [6] it was 38.4%.
